Results: PubChem BioAssay (NCI)
This is part of a sample that, as a whole, favours compounds with a hit. Of some 79,000 tested, about 15% had one in any assay. Activity calls are given as the source filed them. Cut-off read from the data, not from the text of the source: active = growth inhibition above about 70%; inactive = the rest.

Legend:
[1] = NCI Yeast Anticancer Drug Screen. Data for the mlh1 strain (AID 171);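 note: 0% = growth of vehicle-treated control cultures of the same strain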; conditions: S. cerevisiae mlh1 strain growth inhibition, stronger effect = higher value
In short: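 Test agents were incubated with yeast bearing a defined DNA damage repair or cell cycle control alteration; values are growth inhibition normalised to vehicle-treated cultures.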

[2] = NCI Yeast Anticancer Drug Screen. Data for the sgs1 strain (AID 173);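 note: 0% = growth of vehicle-only control cultures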; conditions: S. cerevisiae sgs1 mutant, stronger effect = higher value
In short: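 Strain with an altered DNA repair or cell cycle pathway exposed to compound. Growth then measured. Value = inhibition versus vehicle control.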

[3] = NCI Yeast Anticancer Drug Screen. Data for the mlh1 rad18 strain (AID 175); conditions: S. cerevisiae mlh1 rad18 strain growth inhibition, stronger effect = higher value
In short: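 A repair-deficient yeast strain is exposed to test compound, and growth is scored relative to vehicle-treated controls.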

[4] = NCI Yeast Anticancer Drug Screen. Data for the rad18 strain (AID 177); conditions: S. cerevisiae rad18 mutant growth inhibition, stronger effect = higher value
In short: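 DNA-repair-defective yeast; compound treatment; growth inhibition scored against vehicle.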

[5] = NCI Yeast Anticancer Drug Screen. Data for the rad52 strain (AID 147);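 note: 0% = growth of vehicle-treated control cultures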; conditions: S. cerevisiae rad52 mutant growth inhibition, stronger effect = higher value
In short: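 Growth of repair-deficient yeast cells was compared between compound-treated and vehicle-treated cultures to give percent inhibition.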

[6] = NCI Yeast Anticancer Drug Screen. Data for the wt1 strain (AID 149);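 note: 0% = growth of vehicle-treated wt1 cultures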; conditions: S. cerevisiae wt1 strain (SPY 50644) growth inhibition, stronger effect = higher value
In short: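 wt1 yeast, compound-treated; % growth inhibition vs vehicle control.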

[7] = NCI Yeast Anticancer Drug Screen. Data for the mgt1 strain (AID 153); conditions: S. cerevisiae mgt1 mutant growth inhibition, stronger effect = higher value
In short: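 Compounds were applied to mgt1 mutant yeast, and growth was then compared against vehicle-treated control cultures to give percent inhibition.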

[8] = NCI Yeast Anticancer Drug Screen. Data for the rad50 strain (AID 155);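 note: 0% = growth of vehicle-only cultures of the same strain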; conditions: S. cerevisiae rad50 strain growth inhibition, stronger effect = higher value
In short: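 Genetically altered yeast (DNA repair pathway); compound treatment; growth inhibition vs vehicle ctrl.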

[9] = NCI Yeast Anticancer Drug Screen. Data for the mec2-1 strain (AID 157); conditions: S. cerevisiae mec2-1 strain, stronger effect = higher value
In short: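 Compounds were applied to mec2-1 yeast cells. Their growth was then compared with that of vehicle-treated cultures to give growth inhibition.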

[10] = NCI Yeast Anticancer Drug Screen. Data for the rad14 strain (AID 159);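 note: 0% = growth of vehicle-treated control cultures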; conditions: S. cerevisiae rad14 strain growth inhibition, stronger effect = higher value
In short: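 Test compounds were applied to a repair-deficient yeast strain. Its growth was then compared with that of cultures given vehicle alone, and inhibition was expressed relative to those controls.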

[11] = NCI Yeast Anticancer Drug Screen. Data for the sgs1 mgt1 strain (AID 161);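 note: 0% = growth of cultures given vehicle only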; conditions: S. cerevisiae sgs1 mgt1 strain, stronger effect = higher value
In short: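 Growth of a repair-deficient yeast mutant was monitored after compound treatment and expressed as inhibition relative to vehicle-treated cultures.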

[12] = NCI Yeast Anticancer Drug Screen. Data for the CLN2oe strain (AID 163);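 note: 0% = growth of vehicle-only control cultures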; conditions: S. cerevisiae CLN2oe strain, stronger effect = higher value
In short: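 Cells of an engineered yeast line with disturbed cell-cycle regulation are treated with compound. Inhibition of growth is then calculated relative to the vehicle-treated reference.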

[13] = NCI Yeast Anticancer Drug Screen. Data for the cln2 rad14 strain (AID 165);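 note: 0% = growth equal to vehicle treated cultures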; conditions: S. cerevisiae cln2 rad14 strain, stronger effect = higher value
In short: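 Strain: cln2 rad14 yeast, altered in cell cycle control and DNA damage repair. Read-out: growth inhibition vs vehicle.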

[14] = NCI Yeast Anticancer Drug Screen. Data for the bub3 strain (AID 167); conditions: S. cerevisiae bub3 mutant strain, stronger effect = higher value
In short: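 Yeast carrying a defined mutation is treated with each compound, and growth is compared with that of vehicle-exposed cells to give inhibition.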

[15] = NCI Yeast Anticancer Drug Screen. Data for the wt2 strain (AID 169);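 note: 0% = growth of vehicle-treated yeast cultures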; conditions: S. cerevisiae wt2 strain growth inhibition, stronger effect = higher value
In short: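 Growth of compound-treated yeast is measured and expressed as inhibition relative to vehicle-only controls.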

[16] = NCI Yeast Anticancer Drug Screen. Data for the rad50EPP+ strain (AID 151);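 note: 0% = growth of vehicle-treated control cultures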; conditions: S. cerevisiae rad50 mutant strain, stronger effect = higher value
In short: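 Measured: growth inhibition of rad50EPP+ yeast. Reference: vehicle-treated controls. Screen uses strains with defined genetic alterations in DNA damage repair or cell cycle control.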

[17] = at 5.0 µM (retest, dose inferred, filed as 0.5)
[18] = at 50.0 µM (retest, dose inferred, filed as 5.0)

Measured: growth inhibition

CCCCCCCCCCCCCCCCCCNC
active: [1]; at 100.0 µM 70% | [2]; at 100.0 µM 87% | [3]; [18] 94% | [4]; at 100.0 µM 88%
inactive: [1]; at 1.2 µM -26% | [1]; at 3.7 µM -10% | [1]; at 11.0 µM -8% | [1]; at 33.0 µM -40% | [2]; at 1.2 µM -9% | [2]; at 3.7 µM -27% | [2]; at 11.0 µM -27% | [2]; at 33.0 µM -16% | [3]; [17] 41% | [3]; at 50.0 µM 61.3% | [4]; at 1.2 µM 17% | [4]; at 3.7 µM 7% | [4]; at 11.0 µM 7% | [4]; at 33.0 µM 18%

O=[N+]([O-])c1cccc2nccc(NCCCO)c12
active: [5]; at 100.0 µM 70% | [8]; [18] 79% | [8]; at 100.0 µM 70% | [10]; at 33.0 µM 75% | [10]; at 100.0 µM 91% | [11]; [18] 85% | [11]; at 50.0 µM 73.8% | [13]; [18] 91% | [2]; at 33.0 µM 79% | [2]; at 100.0 µM 86% | [3]; [18] 91%
inactive: [5]; at 1.2 µM 18% | [5]; at 3.7 µM 2% | [5]; at 11.0 µM 11% | [5]; at 33.0 µM 40% | [6]; at 1.2 µM 1% | [6]; at 3.7 µM 0% | [6]; at 11.0 µM 5% | [6]; at 33.0 µM 10% | [6]; at 100.0 µM 16% | [7]; at 1.2 µM -24% | [7]; at 3.7 µM -9% | [7]; at 11.0 µM -12% | [7]; at 33.0 µM 5% | [7]; at 100.0 µM 26% | [8]; at 1.2 µM -17% | [8]; at 3.7 µM 3% | [8]; [17] 32% | [8]; at 11.0 µM 11% | [8]; at 33.0 µM 40% | [8]; at 50.0 µM 46.3% | [9]; at 1.2 µM -20% | [9]; at 3.7 µM -12% | [9]; [17] 13% | [9]; at 11.0 µM -3% | [9]; at 33.0 µM 23% | [9]; [18] 52% | [9]; at 50.0 µM 57.7% | [9]; at 100.0 µM 68% | [10]; at 1.2 µM -9% | [10]; at 3.7 µM 4% | [10]; at 11.0 µM 34% | [11]; [17] 51% | [12]; at 1.2 µM 11% | [12]; at 3.7 µM 5% | [12]; at 11.0 µM 4% | [12]; at 33.0 µM 2% | [12]; at 100.0 µM 14% | [13]; [17] 15% | [13]; at 50.0 µM 57.9% | [14]; at 1.2 µM -12% | [14]; at 3.7 µM -13% | [14]; [17] 4% | [14]; at 11.0 µM -14% | [14]; at 33.0 µM -18% | [14]; [18] -43% | [14]; at 50.0 µM 10.1% | [14]; at 100.0 µM -9% | [15]; at 1.2 µM -27% | [15]; at 3.7 µM -26% | [15]; at 11.0 µM -19% | [15]; at 33.0 µM -22% | [15]; at 100.0 µM 6% | [1]; at 1.2 µM -26% | [1]; at 3.7 µM -7% | [1]; at 11.0 µM -3% | [1]; at 33.0 µM 5% | [1]; at 100.0 µM 30% | [2]; at 1.2 µM 8% | [2]; at 3.7 µM 38% | [2]; at 11.0 µM 62% | [3]; [17] 24% | [3]; at 50.0 µM 32.9%

Cc1ccc(S(=O)(=O)NNC(=S)Nc2cccc3ccccc23)cc1
active: [14]; [18] 96%
inactive: [5]; at 1.2 µM 4% | [5]; at 3.7 µM 2% | [5]; at 11.0 µM 3% | [5]; at 33.0 µM 7% | [5]; at 100.0 µM 6% | [6]; at 1.2 µM -3% | [6]; at 3.7 µM -2% | [6]; at 11.0 µM -1% | [6]; at 33.0 µM 1% | [6]; at 100.0 µM 2% | [16]; at 1.2 µM 10% | [16]; at 3.7 µM 11% | [16]; at 11.0 µM 20% | [16]; at 33.0 µM 15% | [16]; at 100.0 µM 1% | [8]; at 1.2 µM 0% | [8]; at 3.7 µM -4% | [8]; [17] -4% | [8]; at 11.0 µM -10% | [8]; at 33.0 µM 2% | [8]; [18] 16% | [8]; at 50.0 µM 9.65% | [8]; at 100.0 µM 2% | [9]; at 1.2 µM 3% | [9]; at 3.7 µM 2% | [9]; [17] -19% | [9]; at 11.0 µM 4% | [9]; at 33.0 µM 5% | [9]; [18] 33% | [9]; at 50.0 µM -14.4% | [9]; at 100.0 µM 4% | [11]; [17] -23% | [11]; [18] 41% | [11]; at 50.0 µM 49.6% | [12]; at 1.2 µM -12% | [12]; at 3.7 µM -14% | [12]; at 11.0 µM -18% | [12]; at 33.0 µM -12% | [12]; at 100.0 µM -1% | [13]; [17] -1% | [13]; [18] 17% | [13]; at 50.0 µM 13.4% | [14]; at 1.2 µM -1% | [14]; at 3.7 µM 0% | [14]; [17] -19% | [14]; at 11.0 µM 10% | [14]; at 33.0 µM 14% | [14]; at 50.0 µM 66.5% | [14]; at 100.0 µM 29% | [15]; at 1.2 µM -2% | [15]; at 3.7 µM -1% | [15]; at 11.0 µM 2% | [15]; at 33.0 µM 8% | [15]; at 100.0 µM 7% | [1]; at 1.2 µM 0% | [1]; at 3.7 µM -6% | [1]; at 11.0 µM -2% | [1]; at 33.0 µM 0% | [1]; at 100.0 µM -5% | [2]; at 1.2 µM 2% | [2]; at 3.7 µM 4% | [2]; at 11.0 µM 10% | [2]; at 33.0 µM 18% | [2]; at 100.0 µM 17% | [3]; [17] -8% | [3]; [18] 29% | [3]; at 50.0 µM -1.25% | [4]; at 1.2 µM -1% | [4]; at 3.7 µM -1% | [4]; at 11.0 µM 2% | [4]; at 33.0 µM -4% | [4]; at 100.0 µM 12%
